The panel holds about 83,000 compounds, 20% with a hit somewhere; the sample as a whole holds those more often.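 Plates (96-well) were seeded with cells, treated with compound at one concentration, and incubated for 48 hours before percent growth was determined.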 Unmarked numbers belong to inactive results. Active and inactive are the calls of the source. The calls were made as follows: active = growth percent below 10; inactive = the rest.

The text below walks through data of PubChem BioAssay (NCI).

Holding throughout (assay): NCI-60 one-dose screen, 48 h (100 = growth as untreated, 0 = no growth, -100 = all killed)
Common to all, as to conditions: 10 µM unless noted

For assay [1], the system named is SK-MEL-2 melanoma.
In assay [2] the test system is EKVX NSCLC.
Assay [3] has as its system SN12C renal.
The subject of assay [4] is UO-31 renal.
Assay [5] relates to TK-10 renal.
Assay [6] relates to ACHN renal.
Assay [7] has as its system A498 renal.
Assay [8] concerns CCRF-CEM leukemia.
Assay [9] relates to MOLT-4 leukemia.
In assay [10] the test system is SR leukemia.

Turning to `O=c1cc(/C=N\Nc2nc(-c3ccc(Cl)cc3Cl)cs2)c2cc(Cl)ccc2o1`, the growth is 92.9% in assay [1]; 79.3% in assay [2]; 95% in assay [3]; 70.4% in assay [4]; 120% in assay [5]; 97.7% in [6]. Besides, the growth in [7] was 101%; in assay [8], 97.3%; in assay [9], 98.1%; in assay [10] it was 80.7%.
As for `C=C1C(=O)O[C@H]2[C@H]1CC/C(COC(=O)c1c[nH]c3ccccc13)=C\CC[C@@]1(C)O[C@@H]21`, the growth in assay [1] is -41.3% (active); in assay [2], -73.3% (active); in assay [3] it was -46.5% (active); in assay [4], -97.6% (active); in assay [5], -87% (active); in assay [6], -77.8% (active). Besides, the growth is -96.3% (active) in [7], -0.836% (active) in assay [8], -1.78% (active) in assay [9] and -9.87% (active) in assay [10].
`COc1ccc(NC(=O)c2ccc(Nc3ncnc4[nH]c(C)c(C)c34)cc2)cc1`: the growth in assay [1] was 99.2%; in assay [2] it was 102%; in assay [3], 95.6%; in [4], 97.5%; in assay [5], 93.7%; in assay [6], 107%. Further, the growth in assay [7] is 92.7%; in [8] it was 112%; in [9] it was 95.1%; in assay [10] it was 89.3%.
Consider `CN1CC=C(c2cc(NC(=O)Nc3ccc(Oc4ccnc(NC(=O)C5CC5)c4)c(F)c3)cc(C(F)(F)F)c2)CC1`, for which the growth is -42.8% (active) in assay [1]; -19.9% (active) in [2]; 2.74% (active) in [3]; -1.84% (active) in assay [4]; -2.39% (active) in assay [5]; -1.41% (active) in [6]. Moreover, the growth in [7] was -27.9% (active); in assay [8] it was 1.49% (active); in assay [9], -4.01% (active); in [10], -18.3% (active).
On to `CN1CCN(/C=C2\CC(C(=O)NCc3ccc(Cl)cc3Cl)NC2=O)CC1` (stereo not given), for which the growth in assay [1] was 100%; in [2], 116%; in assay [3], 106%; in assay [4], 95%; in [5] it was 92.7%; in [6] it was 110%. The growth is 90.8% in [7], 88% in [8], 95.2% in [9] and 90.3% in assay [10].
Regarding `CCOC(=O)C1=C(C)n2nc(CC#N)c(C#N)c2NC1c1ccc(CC)cc1` (stereo not given), the growth in [1] is 106%; in assay [2], 82.4%; in assay [3], 100%; in assay [4], 65.4%; in [5], 109%; in assay [6] it was 98.7%. Further, the growth was 104% in [7], 101% in assay [8], 104% in [9] and 104% in assay [10].
Take `CN1CCN(C(=O)[C@@]2(C)CC[C@]3(C)CC[C@]4(C)C(=CC[C@@H]5[C@@]6(C)CC[C@H](OC(=O)c7cccnc7)C(C)(C)[C@@H]6CC[C@]54C)[C@@H]3C2)CC1`: the growth in assay [1] is 101%; in assay [2] it was 76.3%; in assay [3] it was 80.4%; in [4], 74.1%; in assay [5], 116%; in [6], 77.7%. For the same molecule, the growth in assay [7] was 92.1%; in assay [8], 1.45% (active); in [9], 31.9%; in [10], -26.9% (active).
On to `COc1ccc(/C(=N\O)c2cc(C)c(OC)c(C)c2)cc1O`, for which the growth is 37.6% in assay [1]; 51.7% in [2]; 39.4% in assay [3]; 51.6% in assay [4]; 72% in [5]; 31.7% in assay [6]. Moreover, the growth in assay [7] was 6.79% (active); in assay [8], 7.8% (active); in assay [9] it was 13.8%; in [10], 10.3%.
For `C=C1C(=O)O[C@H]2[C@H]1CCC(/C=N/c1ncc(Br)cc1N)=C\CC[C@@]1(C)O[C@@H]21`, the growth in [1] is 46.6%; in assay [2] it was 29%; in assay [3], -24.8% (active); in [4], -72.3% (active); in assay [5], -4.72% (active); in assay [6], 2.47% (active). In addition, the growth in assay [7] was 78%; in [8], 0.102% (active); in [9], -3.09% (active); in [10] it was -3.64% (active).
In the case of `COc1ccc(C2C(c3ccccc3)C(=O)N2c2cc(OC)c(OC)c(OC)c2)cc1I` (stereo not given), the growth was 56.3% in assay [1]; 61.9% in assay [2]; 33% in [3]; 18.7% in [4]; 75.1% in assay [5]; 26.5% in assay [6]. For the same molecule, the growth is -2.63% (active) in assay [7], 7.6% (active) in [8], 7.85% (active) in assay [9] and 8.89% (active) in [10].
For `Cc1nc2sc(C(=O)Nc3cccc(Cl)c3C)c(N)c2cc1C(C)O` (stereo not given), the growth in assay [1] is 24.2%; in assay [2] it was 54.5%; in assay [3], 33.5%; in [4], 48.7%; in [5] it was 46.3%; in [6], 35.7%. Further, the growth in assay [7] was 8.96% (active); in [8], 14.2%; in assay [9], 13%; in assay [10], 12%.
As to `C[C@@H]1C(=O)[C@@H]2C[C@@H](O)[C@@H](O)C[C@]2(C)[C@H]2CC[C@@]3(C)C(=C12)CC[C@@H]3[C@@](C)(O)[C@H](O)CCC(C)(C)O`, the growth is 108% in assay [1]; 113% in [2]; 104% in assay [3]; 89% in assay [4]; 95.9% in [5]; 117% in assay [6]. Moreover, the growth in assay [7] was 67.2%; in assay [8] it was 89.5%; in assay [9] it was 87.3%; in assay [10], 97.4%.
Take `C#C[C@@]1(O)[C@@H](CO)O[C@@H](n2cc(Br)c3c(N)ncnc32)[C@@H]1O`: the growth in [1] was -24.9% (active); in assay [2], -23.8% (active); in assay [3], -1.98% (active); in [4], -78.3% (active); in [5], -0.297% (active); in assay [6] it was -5.98% (active). The growth in assay [7] was -78.9% (active); in [8] it was 3.84% (active); in assay [9], -16.5% (active); in [10], -1.01% (active).
